Records with an inconclusive call do not appear. Calls of active or inactive are those of the source. Calls follow the shape of the dose curve; as a rule, active = well fitted curve in the direction sought with a large enough effect; inconclusive = small, poorly fitted or top-dose-only effect, or another doubt; inactive = no such curve, though single readings can be large; an effect the other way counts as inactive or inconclusive.
Tests used:
[1] = target: ATP-dependent 6-phosphofructokinase (Trypanosoma brucei brucei) (UniProt O15648); assay: qHTS Assay to Find Inhibitors of T. brucei phosphofructokinase: hit validation (AID 492961);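 also: luminescence reports ADP formed as PFK phosphorylates fructose-6-phosphate with ATP; % is scaled to controls: 0 for no effect and ±100 for the full control effect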
Sequence of ATP-dependent 6-phosphofructokinase (Trypanosoma brucei brucei) (O15648 whole entry, looked up): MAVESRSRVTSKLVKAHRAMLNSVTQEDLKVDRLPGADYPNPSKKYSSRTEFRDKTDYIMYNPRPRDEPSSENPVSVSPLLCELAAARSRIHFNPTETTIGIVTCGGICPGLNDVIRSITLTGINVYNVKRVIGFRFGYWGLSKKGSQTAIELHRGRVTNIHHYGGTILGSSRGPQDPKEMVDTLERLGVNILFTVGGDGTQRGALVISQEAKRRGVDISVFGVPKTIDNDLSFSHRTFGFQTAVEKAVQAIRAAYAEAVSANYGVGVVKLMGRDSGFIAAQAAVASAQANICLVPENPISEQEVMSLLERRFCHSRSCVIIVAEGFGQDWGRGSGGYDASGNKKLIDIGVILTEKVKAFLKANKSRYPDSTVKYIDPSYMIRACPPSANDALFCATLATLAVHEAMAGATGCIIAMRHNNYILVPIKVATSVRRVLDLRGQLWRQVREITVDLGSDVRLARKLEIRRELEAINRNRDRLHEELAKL
Method in brief: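 Compounds titrated; %activity normalized to 0x and 1x enzyme controls, curve-fitted. Readout: ADP-Glo luminescence after 45 min room-temperature reaction of 1.25 nM PFK, 0.1 mM ATP, 0.5 mM F6P, pH 8.0.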

[2] = target: Luciferin 4-monooxygenase (Photinus pyralis) (UniProt P08659); assay: Biochemical firefly luciferase enzyme assay for NPC (AID 624030);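 also: purified P. pyralis luciferase at 10 nM with luciferin and ATP substrate; 0% = DMSO and -100% = full luciferase inhibition by PTC124 control; nearly all actives have a fitted effect of over 70% in size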
Sequence of Luciferin 4-monooxygenase (Photinus pyralis) (P08659 whole entry, looked up): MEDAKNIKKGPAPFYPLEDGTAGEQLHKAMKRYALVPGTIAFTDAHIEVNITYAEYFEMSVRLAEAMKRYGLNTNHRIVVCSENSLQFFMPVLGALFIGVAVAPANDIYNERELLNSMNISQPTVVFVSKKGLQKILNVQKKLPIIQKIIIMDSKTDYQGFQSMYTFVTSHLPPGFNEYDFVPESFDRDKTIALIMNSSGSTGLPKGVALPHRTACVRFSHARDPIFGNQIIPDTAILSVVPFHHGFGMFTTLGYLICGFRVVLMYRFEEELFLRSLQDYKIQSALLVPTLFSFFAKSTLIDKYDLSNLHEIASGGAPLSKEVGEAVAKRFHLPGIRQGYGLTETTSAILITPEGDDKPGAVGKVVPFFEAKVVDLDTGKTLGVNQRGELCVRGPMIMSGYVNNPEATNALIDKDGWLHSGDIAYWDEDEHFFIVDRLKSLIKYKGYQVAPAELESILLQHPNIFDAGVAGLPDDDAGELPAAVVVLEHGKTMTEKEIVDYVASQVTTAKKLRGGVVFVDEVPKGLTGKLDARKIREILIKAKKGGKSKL
Method in brief: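 Purified P. pyralis luciferase at 10 nM in 50 mM Tris Acetate (final), luminescence read within 5 minutes of enzyme addition to compounds. Activity normalised to PTC124 versus DMSO; concentration-response curves classed by r2, magnitude and activity.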

ATS189 = assay: qHTS profiling for inhibitors of Plasmodium falciparum proliferation (AID 504749); also: nearly all actives have a fitted effect of over 60% in size; also: potency is read from the fitted curve at half-maximal effect;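 as to activity, negative = inhibition: 0% = DMSO vehicle and full inhibition = artemisinin control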; settings: P. falciparum in erythrocytes, SYBR Green DNA, 72 h; series mostly up to 28.7 µM
Method in brief: (§1)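 Readout was DNA-dye fluorescence from lysed cultures, ex 485/em 535 nm. Parasitized red cells had grown 72 h with compound; data scaled between 0.29 uM artemisinin and DMSO wells and corrected using vehicle-only plates.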

C2A = assay: as above; settings: P. falciparum in erythrocytes, SYBR Green DNA, 72 h; series mostly up to 28.7 µM
Method in brief: as §1

CP215 = assay: as above; settings: P. falciparum in erythrocytes, SYBR Green DNA, 72 h; series mostly up to 28.7 µM
Method in brief: as §1

CP268 = assay: as above; settings: P. falciparum in erythrocytes, SYBR Green DNA, 72 h; series mostly up to 28.7 µM
Method in brief: as §1

CP325 = assay: as above; settings: P. falciparum in erythrocytes, SYBR Green DNA, 72 h; series mostly up to 28.7 µM
Method in brief: as §1

ECU = assay: as above; settings: P. falciparum in erythrocytes, SYBR Green DNA, 72 h; series mostly up to 28.7 µM
Method in brief: as §1

JCK = assay: as above; settings: P. falciparum in erythrocytes, SYBR Green DNA, 72 h; series mostly up to 28.7 µM
Method in brief: as §1

[3] = as above; settings: P. falciparum in erythrocytes, SYBR Green DNA, 72 h; for activity, negative = inhibition: at 28.7 µM (top of the series)
Method in brief: as §1

CP192 = assay: as above; settings: P. falciparum in erythrocytes, SYBR Green DNA, 72 h; series mostly up to 28.7 µM
Method in brief: as §1

CP201 = assay: as above; settings: P. falciparum in erythrocytes, SYBR Green DNA, 72 h; series mostly up to 28.7 µM
Method in brief: as §1

CP269 = assay: as above; settings: P. falciparum in erythrocytes, SYBR Green DNA, 72 h; series mostly up to 28.7 µM
Method in brief: as §1

CP286 = assay: as above; settings: P. falciparum in erythrocytes, SYBR Green DNA, 72 h; series mostly up to 28.7 µM
Method in brief: as §1

CP305 = assay: as above; settings: P. falciparum in erythrocytes, SYBR Green DNA, 72 h; series mostly up to 28.7 µM
Method in brief: as §1

CP329 = assay: as above; settings: P. falciparum in erythrocytes, SYBR Green DNA, 72 h; series mostly up to 28.7 µM
Method in brief: as §1

FAB9 = assay: as above; settings: P. falciparum in erythrocytes, SYBR Green DNA, 72 h; series mostly up to 28.7 µM
Method in brief: as §1

PC49 = assay: as above; settings: P. falciparum in erythrocytes, SYBR Green DNA, 72 h; series mostly up to 28.7 µM
Method in brief: as §1

CP315 = assay: as above; settings: P. falciparum in erythrocytes, SYBR Green DNA, 72 h; series mostly up to 28.7 µM
Method in brief: as §1

C#CC1(O)C=CC2C3CCC4=CC(=O)CCC4C3CCC21CC (stereo not drawn)
active: Potency (CP215) 9.53 µM | Potency (CP268) 7.57 µM | Potency (CP325) 12 µM
inactive: outcome [1] | Potency [2] | Potency (ATS189) | Potency (C2A) | Potency (ECU) | Potency (JCK)

COC(C(=O)C(O)C(C)O)C1Cc2cc3cc(OC4CC(OC5CC(O)C(OC)C(C)O5)C(OC(C)=O)C(C)O4)c(C)c(O)c3c(O)c2C(=O)C1OC1CC(OC2CC(OC3CC(C)(O)C(OC(C)=O)C(C)O3)C(O)C(C)O2)C(O)C(C)O1 (stereo not drawn)
inactive: outcome [1] | Potency [2]
active: Potency ([3]; parasite line A) 0.708 µM | Potency ([3]; parasite line B) 1.41 µM | Potency (ATS189) 1.41 µM | Potency (C2A) 1.78 µM | Potency (CP192) 4.26 µM | Potency (CP201) 15.1 µM | Potency (CP215) 4.26 µM | Potency (CP268) 1.9 µM | Potency (CP269) 1.9 µM | Potency (CP286) 0.1 µM | Potency (CP305) 2.39 µM | Potency (CP325) 3.38 µM | Potency (CP329) 3.38 µM | Potency (ECU) 1 µM | Potency (FAB9) 2 µM | Potency (JCK) 3.98 µM | Potency (PC49) 2.82 µM

CN(C)[C@@H](Cc1ccccc1)c1ccccc1
inactive: outcome [1] | Potency [2] | activity, negative = inhibition ([3]; parasite line A) 6.12% | activity, negative = inhibition ([3]; parasite line B) 4.62% | Potency (ATS189) | Potency (C2A) | Potency (CP192) | Potency (CP201) | Potency (CP215) | Potency (CP268) | Potency (CP269) | Potency (CP286) | Potency (CP305) | Potency (CP315) | Potency (CP325) | Potency (CP329) | Potency (ECU) | Potency (FAB9) | Potency (JCK) | Potency (PC49)

CC(CO)NC(=O)C1C=C2c3cccc4[nH]cc(c34)CC2N(C)C1 (stereo not drawn)
inactive: Potency [2] | activity, negative = inhibition ([3]; parasite line A) -10.6% | activity, negative = inhibition ([3]; parasite line B) -8.5% | Potency (ATS189) | Potency (C2A) | Potency (CP192) | Potency (CP201) | Potency (CP215) | Potency (CP268) | Potency (CP269) | Potency (CP286) | Potency (CP305) | Potency (CP315) | Potency (CP325) | Potency (CP329) | Potency (ECU) | Potency (FAB9) | Potency (JCK) | Potency (PC49)

CC(=O)O[C@H]1C[C@H](O[C@H]2[C@@H](O)CC(O[C@H]3[C@@H](O)C[C@H](O[C@H]4CC[C@@]5(C)[C@H](CC[C@@H]6[C@@H]5CC[C@]5(C)[C@@H](C7=CC(=O)OC7)CC[C@]65O)C4)O[C@@H]3C)O[C@@H]2C)O[C@H](C)[C@H]1O[C@@H]1O[C@H](CO)[C@@H](O)[C@H](O)[C@H]1O (stereo partly drawn)
inactive: outcome [1] | Potency [2] | activity, negative = inhibition ([3]; parasite line A) 9.47% | activity, negative = inhibition ([3]; parasite line B) 16.3% | Potency (ATS189) | Potency (C2A) | Potency (CP192) | Potency (CP201) | Potency (CP215) | Potency (CP268) | Potency (CP269) | Potency (CP286) | Potency (CP305) | Potency (CP315) | Potency (CP325) | Potency (CP329) | Potency (ECU) | Potency (FAB9) | Potency (JCK) | Potency (PC49)

CCCC(C)C1(CC)C(=O)NC(=S)NC1=O (stereo not drawn)
inactive: outcome [1] | Potency [2] | activity, negative = inhibition ([3]; parasite line A) 0.271% | activity, negative = inhibition ([3]; parasite line B) 18% | Potency (ATS189) | Potency (C2A) | Potency (CP201) | Potency (CP215) | Potency (CP268) | Potency (CP269) | Potency (CP286) | Potency (CP305) | Potency (CP315) | Potency (CP325) | Potency (CP329) | Potency (ECU) | Potency (FAB9) | Potency (JCK) | Potency (PC49)

CC(=O)[C@H]1CC[C@H]2C3CC[C@H]4C[C@H](O)CC[C@]4(C)C3CC[C@]12C (stereo partly drawn)
inactive: outcome [1] | Potency [2] | activity, negative = inhibition ([3]; parasite line A) -11.3% | activity, negative = inhibition ([3]; parasite line B) 2.02% | Potency (ATS189) | Potency (C2A) | Potency (CP192) | Potency (CP201) | Potency (CP215) | Potency (CP268) | Potency (CP269) | Potency (CP286) | Potency (CP305) | Potency (CP315) | Potency (CP325) | Potency (CP329) | Potency (ECU) | Potency (FAB9) | Potency (JCK) | Potency (PC49)

C[C@@H](N)[C@@H](O)c1ccc(O)c(O)c1
inactive: Potency [2] | activity, negative = inhibition ([3]; parasite line A) -5.35% | activity, negative = inhibition ([3]; parasite line B) 7.25% | Potency (ATS189) | Potency (C2A) | Potency (CP192) | Potency (CP201) | Potency (CP215) | Potency (CP268) | Potency (CP269) | Potency (CP286) | Potency (CP305) | Potency (CP315) | Potency (CP325) | Potency (CP329) | Potency (ECU) | Potency (FAB9) | Potency (JCK) | Potency (PC49)

CC(C)=CC1C(C(=O)OCc2coc(Cc3ccccc3)c2)C1(C)C (stereo not drawn)
inactive: outcome [1] | Potency [2] | Potency (ATS189) | Potency (C2A) | Potency (CP192) | Potency (CP201) | Potency (CP215) | Potency (CP268) | Potency (CP269) | Potency (CP286) | Potency (CP305) | Potency (CP315) | Potency (CP325) | Potency (CP329) | Potency (ECU) | Potency (FAB9) | Potency (JCK) | Potency (PC49)

Source: PubChem BioAssay (NCATS)
